Compound activity as filed in PubChem.
HT1080NT lethal: kills 2HG-producing HT-1080-NT fibrosarcoma cells; HT-1080-NT fibrosarcoma viability, CellTiter-Glo ATP luminescence, 48 h; Potency, µM (series often up to 46.1 µM), inactives show at the highest dose activity, negative = less viability, actives largely listed as cytotoxic; 360,000 compounds, 1.6% hits; AID 686970;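 also: NT is the 2HG producing partner of a matched IDH1 knockdown line; potency is read from the fitted curve at half-maximal effect; 0% = DMSO-treated cells and -100% = media-only wells without cells; nearly all actives have a fitted effect of over 55% in size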
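HT-1080-NT fibrosarcoma cells (2HG-overproducing), 750 cells/well in RPMI with 5% FBS, dosed after 2 h and incubated 48 h at 37C. CellTiter-Glo luminescence normalized to DMSO and no-cell wells; concentration-response curves fitted and classed.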
ALOX12 inh: blocks human arachidonate 12S-lipoxygenase; P18054; purified 12hLO, xylenol orange hydroperoxide absorbance; Potency, µM (doses to about 108 µM), for inactives: at the highest dose activity change, negative = inhibition, actives largely listed as inhibitors; 580,000 compounds, 1.1% hits; also: potency is read from the fitted curve at half-maximal effect
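Purified human 12hLO at 150 nM in 25 mM Hepes, 0.01% Triton X-100, pH 7.0, preincubated 15 min at room temperature with compound. Reaction started with 40 uM arachidonic acid, 30 min at room temperature. Hydroperoxide measured by Fe-xylenol orange, 573/405 nm absorbance ratio.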
TDP1 cell CPT: DT40-hTDP1 cell growth loss with CPT. Potency, µM (top dose mostly 46.2 µM), for inactives: at the top dose activity change, negative = growth inhibition, hits mostly inhibitors. AID 686979. 420,000 compounds, 12% hits. chicken DT40 Tdp1-/-;hTDP1 cells + 20 nM CPT, ATP luminescence, 48 h; also: potency is read from the fitted curve at half-maximal effect; nearly all actives have a fitted effect of over 55% in size
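Chicken DT40 Tdp1-/- cells complemented with human TDP1, 400 cells/well, exposed to compounds plus 20 nM camptothecin for at least 48 h at 37 C; viability read as ATP content by CellTiter-Glo luminescence.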
TDP1 cell noCPT: qHTS for Inhibitors of human tyrosyl-DNA phosphodiesterase 1 (TDP1): qHTS in cells in absence of CPT; DT40 Tdp1-/- hTDP1 cells, no CPT, ATP luminescence, 48 h; Potency, µM (top dose mostly 46.2 µM), inactives show top-dose activity change, negative = growth inhibition, most hits filed as inhibitors; 420,000 compounds, 15% hits; AID 686978, 2013; also: potency is read from the fitted curve at half-maximal effect; nearly all actives have a fitted effect of over 55% in size
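Growth kinetics read by CellTiter-Glo luminescence after ≥48 hr at 37 °C. Cells: DT40 Tdp1-/- stably carrying human TDP1, 400 per well, compound exposure in the absence of CPT (DMSO vehicle).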
HT1080 IDH1KD tx: HT-1080 IDH1 knockdown cell toxicity (counter line); HT-1080 IDH1 knockdown viability, ATP luminescence, 48 h; Potency, µM (series often up to 46.1 µM), inactives show top-dose activity, negative = toxicity, usual class: cytotoxic; 360,000 compounds, 2% hits;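 also: potency is read from the fitted curve at half-maximal effect; 0% = DMSO wells and -100% = cell-free medium wells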
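Luminescent ATP read-out (CellTiter-Glo, 10 min at room temperature) after 48 h compound exposure at 37 °C gave viability of IDH1-knockdown HT-1080 cells. Activity was normalised to DMSO and cell-free wells, then fitted as concentration-response curves.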
IL1B secr inh: inflammasome signaling inhibition, IL-1 beta readout; THP-1 LPS/ATP IL-1B secretion, AlphaLISA, 16 h; active compounds read low; activity change, % at 57.5 µM; 360,000 compounds, 4.7% hits; in the data active = activity change below about -50%; inconclusive = mostly about -30% to -49%
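Secreted IL-1B measured by AlphaLISA bead assay after 16 h compound exposure of THP-1 cells; compounds (final up to 57.5 uM) added 1 h before LPS (250 ng/mL) and ATP (1.25 mM) stimulation; lower signal means less secretion.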
* = called active by the depositor; ? = inconclusive; · = no result shown; [ ] = another dose, or the depositor's remark. Many of the other results were omitted from the sample, so hits are more common in it than they were. Unless noted, calls follow the shape of the dose curve; as a rule, active = well fitted curve in the direction sought with a large enough effect; inconclusive = small, poorly fitted or top-dose-only effect, or another doubt; inactive = no such curve, though single readings can be large; an effect the other way counts as inactive or inconclusive. Unless noted, % is scaled to controls: 0 for no effect and ±100 for the full control effect.

SMILES | HT1080NT lethal | ALOX12 inh | TDP1 cell CPT | TDP1 cell noCPT | HT1080 IDH1KD tx | IL1B secr inh
Cc1ccccc1NCC(=O)Nc1cc(S(=O)(=O)N2CCCCC2)ccc1C | 3% | 158% | ? | 21µM* | 0% | -25
CN(CC1(C)CCOCC1)C(=O)NCc1ccco1 | · | 45% | · | · | · | ·
COc1ccc2oc(C(=O)OCC(=O)N3CC(C)CC(C)C3)c(C)c2c1 (centres undefined) | 6% | -1% | ? | ? | -4% | -27
CCC1CN(C(=O)N2CCC(C(=O)N(C)Cc3ccccc3)CC2)c2ccccc2O1 (centres undefined) | · | -15% | ? | 15µM* | · | ·
CC1Oc2cc3oc4c(O)c5c(cc4c(=O)c3c(O)c2C1(C)C)C=CC(C)(C)O5 (centres undefined) | -19% | · | ? | 21µM* | -17% | 7
CN(C)Cc1c(C(=O)N/N=C/c2ccccc2OCc2c(F)cccc2Cl)nnn1-c1nonc1N | 12µM* | 7% | 4.1µM* | 5.2µM* | 8.2µM* | 41
O=C(c1ccc(-c2cccc([N+](=O)[O-])c2)o1)N1CCN(c2ccc([N+](=O)[O-])cc2)CC1 | 3% | -27% | 6.5µM* | 4.1µM* | 1% | 31
O=C(NCCc1csc(-c2cccnc2)n1)c1cccc2ccccc12 | -22% | 10% | 16µM* | 23µM* | -3% | -1
O=C(NCCC1CCCCN1S(=O)(=O)c1ccc(Cl)cc1)C(=O)NCc1ccncc1 (centres undefined) | 3% | -4% | ? | ? | 4% | 48
Cc1nnn(C23C[C@@H]4C[C@@H](CC(C(=O)N5CCN(c6ccccc6)CC5)(C4)C2)C3)n1 | 3% | 0% | 18µM* | 13µM* | 19% | -6
COc1ccccc1-c1cnc(C(O)c2ccc(F)c(C)c2)[nH]1 (centres undefined) | 2% | 12% | ? | -30% | 3% | 19
O=C(c1ccc2c(c1)OCO2)N1CCc2ccccc2C1 | -3% | ? | ? | ? | -22% | 28
O=C([C@@H]1C[C@H](F)CN1S(=O)(=O)c1ccc(F)cc1)N1CCc2ccccc2C1 | · | -4% | · | · | · | ·
COc1cccc(-c2nc(N3CCCCC3)c3ccccc3n2)c1O | ? | 10% | 26µM* | 21µM* | ? | ?
COc1ccc(CCN(C(=O)C(F)(F)F)C(C(=O)NC2CCCC2)c2cccs2)cc1OC (centres undefined) | -20% | 12% | 7.3µM* | 1.8µM* | -10% | -20
CN(CCc1ccccn1)C(=O)CCc1ccc2c(c1)CN(S(C)(=O)=O)CCO2 | · | 25% | · | · | · | ·
O=C1Nc2ccccc2CC12CCN(Cc1ccccc1)C2 (centres undefined) | · | 2%[176 µM] | · | · | · | ·
CC(Sc1ncnc2nc[nH]c12)C(=O)Nc1ccc(Oc2ccccc2)cc1 (centres undefined) | · | 6% | · | · | · | ·
Cc1ccoc1C(=O)NCc1ccnc(OCC(F)(F)F)c1 | · | 8% | · | · | · | ·
CC(C)N(C(=O)[C@H]1C[C@H](CC(=O)NC(C)(C)C)C(=O)N2CCc3c([nH]c4cc(-c5ccco5)ccc34)[C@]12C)C(C)C | -22% | ? | ? | ? | -23% | -67*
Cc1csc2c(NC3CCN(Cc4ccccc4)CC3)ncnc12 | -3% | 0% | 23µM* | 16µM* | -13% | -19
O=C(CC(C(=O)O)c1ccc(Cl)cc1)c1ccccc1 (centres undefined) | -1% | -1% | 3% | -17% | 11% | 2
CN(C)c1ccc(SC#N)cc1 | -1% | 0% | -4% | -23% | -14% | -99*
Cc1ccc(-n2c(SCC(=O)O)nc3sc4c(c3c2=O)CC(C)(C)SC4)cc1 | 5% | 6% | -1% | 18% | 7% | -13
CC(O)CNC(=O)C1CCN(c2nc(-c3ccccc3)nc3c2CCC3)CC1 (centres undefined) | · | 25% | · | · | · | ·
Cc1ccc(S(=O)(=O)N(CCc2ccccc2)CC(=O)Nc2ccc(Br)cc2)cc1 | · | -1% | ? | 16µM* | · | ·
